From PubChem BioAssay
Active and inactive are the calls of the source.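 The calls were made as follows, unless noted: active = visual image review flags a hit and inhibition of aggregation exceeds 20%; inconclusive = visual hit but inhibition at or below 20%; inactive = no hit on visual image review.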

Tests used:
[1] = inhibitors of TNFa-induced NFkB p65 translocation, primary screen, imaging, HUVEC, MLSMR starter and 10KST1 sets (AID 438;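 active = inhibition above 20% together with a positive visual image hit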;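 also: compound added about 3h40 before a 20 min TNFalpha stimulation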;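 as to inhibition: signal is the nuclear over cytoplasmic p65 intensity ratio per well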); conditions: HUVEC TNFa-induced p65 nuclear translocation; cell count: measured here: nuclei count (cytotoxicity indicator), at 2.08 µM; inhibition: at 2 µM, stronger effect = higher value, 0% TNFa-plus-vehicle, 100% no-TNFa wells
[2] = inhibitors of mutant huntingtin aggregation, primary screen, imaging, exon1htt(103Q)mCFP cells, high-content imaging (AID 483); conditions: exon1htt(103Q)mCFP cell line, aggregate imaging, at 2 µM; inhibition of aggregation: stronger effect = higher value; nuclei count: measured here: cell count, toxicity;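 also: compound exposure lasted 3 days before fixation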;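 as to nuclei count: percent of the per-plate median nuclei count of sample wells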
[3] = inhibitors of E-selectin induction by TNFa, primary screen, imaging, HUVEC, immunofluorescence, MLSMR starter and 10KST1 sets (AID 487;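 active = visually confirmed hit in the image check and inhibition above 20%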;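 as to inhibition: signal is fraction of cell area covered by stained E-selectin grains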;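 as to nuclei count: 100% = median nuclei count of all wells on the same plate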); conditions: HUVEC TNFalpha-induced E-selectin immunofluorescence imaging, at 2 µM; inhibition: stronger effect = higher value; nuclei count: measured here: cell number, toxicity
[4] = target: Voltage-gated potassium channel subunit beta-2 (Rattus norvegicus) (UniProt P62483); assay: KvBeta enzyme negative modulators, primary screen, biochemical, NADPH fluorescence (AID 622;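 active = fluorescence slope higher than the sample average by over 3 SD, cut at about -0.22 in these data, passing the limit was not always enough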;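 also: slope of raw intensity against log time taken from 70 to 1610 s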); conditions: recombinant KvBeta, 4-cyanobenzaldehyde reduction, at 10 µM, stronger effect = higher value
Sequence of Voltage-gated potassium channel subunit beta-2 (Rattus norvegicus) (P62483 whole entry, looked up): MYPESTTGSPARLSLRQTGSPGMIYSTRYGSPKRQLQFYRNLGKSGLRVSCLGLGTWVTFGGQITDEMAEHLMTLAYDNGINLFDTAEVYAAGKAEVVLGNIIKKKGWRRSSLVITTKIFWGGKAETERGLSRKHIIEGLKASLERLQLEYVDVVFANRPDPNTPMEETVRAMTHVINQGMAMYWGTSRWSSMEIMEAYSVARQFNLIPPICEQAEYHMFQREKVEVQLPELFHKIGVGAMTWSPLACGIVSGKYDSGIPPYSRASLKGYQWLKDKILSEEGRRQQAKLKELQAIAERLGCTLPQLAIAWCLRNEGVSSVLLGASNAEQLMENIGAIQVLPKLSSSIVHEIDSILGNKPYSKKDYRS

[5] = target: Voltage-gated potassium channel subunit beta-2 (Rattus norvegicus) (UniProt P62483); assay: KvBeta positive modulators, primary screen, biochemical, NADPH fluorescence (AID 623;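 active = NADPH fluorescence slope more negative than the mean of all samples by about 3 SD, 99.7% confidence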;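 also: fluorescence intensity change per second fitted from 20 to 320 s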); conditions: Recombinant KvBeta, NADPH fluorescence decrease slope, 10 min; at 10 µM; stronger effect = lower value
[6] = target: Alpha-2C adrenergic receptor (Homo sapiens) (UniProt P18825); assay: modulators of alpha2C/GIRK thallium flux, primary screen, cell-based, HEK293 alpha2C/GIRK1/2 (AID 624;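 active = fluorescence slope after compound addition differing from the mean of all screened samples at 99.7% confidence, in either direction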;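 also: slope of fluorescence ratio to pre-addition baseline per second over 15 to 24 s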); conditions: thallium flux BTC fluorescence, at 10 µM, actives lie on both sides
Sequence of Alpha-2C adrenergic receptor (Homo sapiens) (P18825 whole entry, looked up): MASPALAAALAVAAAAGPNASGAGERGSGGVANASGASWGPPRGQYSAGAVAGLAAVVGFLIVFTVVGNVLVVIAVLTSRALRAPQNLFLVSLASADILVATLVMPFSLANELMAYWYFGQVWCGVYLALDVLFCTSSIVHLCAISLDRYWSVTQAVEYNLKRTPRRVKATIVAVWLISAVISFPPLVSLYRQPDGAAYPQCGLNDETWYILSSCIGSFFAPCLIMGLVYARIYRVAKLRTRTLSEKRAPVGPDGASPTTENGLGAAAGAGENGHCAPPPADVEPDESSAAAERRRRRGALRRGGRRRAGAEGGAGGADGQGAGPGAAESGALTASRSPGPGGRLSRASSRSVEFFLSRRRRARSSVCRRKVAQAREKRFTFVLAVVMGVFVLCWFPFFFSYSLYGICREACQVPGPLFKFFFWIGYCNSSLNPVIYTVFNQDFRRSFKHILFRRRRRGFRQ

[7] = inhibitors of Sendai virus-induced IRF3 signaling, primary screen, TLR/RLR signaling modifier project, cell-based, Sendai virus stimulus, luciferase, 10K MLSCN set (AID 602276;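 active = inhibition at or above 50% at 10 µM; inactive = inhibition below 50%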;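 also: firefly luciferase from ISG56 promoter only with Renilla not read in this screen; 0% = Sendai virus plus DMSO and 100% = medium plus DMSO without virus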); conditions: HEK293 RL24 IRF3 luciferase reporter, at 10 µM, stronger effect = higher value
[8] = inhibitors of poly I:C-induced TLR3 signaling, primary screen, cell-based, poly I:C stimulus, luciferase, 10K MLSCN set (AID 602277;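 active = inhibition of the reporter signal at or above 50%; inactive = inhibition below 50%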); conditions: HEK293-TLR3 RL24 IRF3 luciferase reporter, at 10 µM, stronger effect = higher value

Compound: CN(C)S(=O)(=O)c1ccc(C(=O)NCc2cccs2)cc1
- cell count [1]: 436
- inhibition [1]: 4.7% (inactive)
- inhibition of aggregation [2]: 6.5% (inactive)
- nuclei count [2]: 105%
- inhibition [3]: 15.4% (inactive)
- nuclei count [3]: 125%
- fluorescence slope [4]: -0.611 (inactive)
- NADPH fluorescence slope [5]: -2.1e-05 (inactive)
- slope [6]: 0.00652 (inactive)
- inhibition [7]: 3.68% (inactive)
- inhibition [8]: 3.16% (inactive)

Compound: Cc1csc(NC(=O)c2ccoc2C)n1
- cell count [1]: 435
- inhibition [1]: 1.3% (inactive)
- inhibition of aggregation [2]: -7.1% (inactive)
- nuclei count [2]: 90.7%
- inhibition [3]: 9% (inactive)
- nuclei count [3]: 97.9%
- fluorescence slope [4]: -0.534 (inactive)
- NADPH fluorescence slope [5]: 2.1e-05 (inactive)
- slope [6]: 0.00451 (inactive)
- inhibition [7]: -53.3% (inactive)
- inhibition [8]: -87.5% (inactive)

Compound: O=C1CCn2nc(-c3ccc(Cl)cc3)cc2N1
- cell count [1]: 557
- inhibition [1]: -0.5% (inactive)
- inhibition of aggregation [2]: -106% (inactive)
- nuclei count [2]: 1.2%
- inhibition [3]: -66.1% (inactive)
- nuclei count [3]: 118%
- fluorescence slope [4]: -0.601 (inactive)
- NADPH fluorescence slope [5]: -3.8e-05 (inactive)
- slope [6]: 0.00658 (inactive)
- inhibition [7]: -20.1% (inactive)
- inhibition [8]: -53% (inactive)

Compound: Cc1nc2cc(C(=O)O)ccc2n1-c1ccc(F)cc1F
- cell count [1]: 672
- inhibition [1]: -1.5% (inactive)
- inhibition of aggregation [2]: -2.2% (inactive)
- nuclei count [2]: 99.5%
- inhibition [3]: -12.5% (inactive)
- nuclei count [3]: 116%
- fluorescence slope [4]: -0.527 (inactive)
- NADPH fluorescence slope [5]: -4.1e-05 (inactive)
- slope [6]: 0.00687 (inactive)
- inhibition [7]: 4.77% (inactive)
- inhibition [8]: 27.2% (inactive)

Compound: CCc1nnc(NC(=O)CSc2nnc(-c3ccc(OC)cc3)n2C)s1
- cell count [1]: 648
- inhibition [1]: 14.3% (inactive)
- inhibition of aggregation [2]: 21.9% (inactive)
- nuclei count [2]: 66.3%
- inhibition [3]: 5.4% (inactive)
- nuclei count [3]: 112%
- fluorescence slope [4]: -0.609 (inactive)
- NADPH fluorescence slope [5]: -3e-05 (inactive)
- slope [6]: 0.00434 (inactive)
- inhibition [7]: 12.5% (inactive)
- inhibition [8]: 20.1% (inactive)

Compound: COc1cccc(NC(=O)COC(=O)c2ccco2)c1
- cell count [1]: 393
- inhibition [1]: -4% (inactive)
- inhibition of aggregation [2]: -17.7% (inactive)
- nuclei count [2]: 92.3%
- inhibition [3]: -0.6% (inactive)
- nuclei count [3]: 122%
- fluorescence slope [4]: -0.47 (inactive)
- NADPH fluorescence slope [5]: 7.3e-06 (inactive)
- slope [6]: 0.00724 (inactive)
- inhibition [7]: 13.4% (inactive)
- inhibition [8]: 20.6% (inactive)

Compound: O=C(NCCC1=CCCCC1)N[C@@H](Cc1ccccc1)C(=O)O
- cell count [1]: 377
- inhibition [1]: -3.9% (inactive)
- inhibition of aggregation [2]: -1.8% (inactive)
- nuclei count [2]: 108%
- inhibition [3]: -24.3% (inactive)
- nuclei count [3]: 115%
- fluorescence slope [4]: -0.447 (inactive)
- NADPH fluorescence slope [5]: -0.000113 (active)
- slope [6]: 0.00549 (inactive)
- inhibition [7]: -1.48% (inactive)
- inhibition [8]: 0.553% (inactive)

Compound: Cc1ccc(C)c(NS(=O)(=O)c2ccc(NC(=O)c3ccco3)cc2)c1
- cell count [1]: 476
- inhibition [1]: 13.3% (inactive)
- inhibition of aggregation [2]: 4.7% (inactive)
- nuclei count [2]: 111%
- inhibition [3]: -15.1% (inactive)
- nuclei count [3]: 109%
- fluorescence slope [4]: -0.335 (inactive)
- NADPH fluorescence slope [5]: -3.2e-05 (inactive)
- slope [6]: 0.00608 (inactive)
- inhibition [7]: 0.316% (inactive)
- inhibition [8]: 11.1% (inactive)

Compound: N#Cc1nc(-c2ccco2)oc1N1CCN(c2cccc(Cl)c2)CC1
- cell count [1]: 744
- inhibition [1]: -7.5% (inactive)
- inhibition of aggregation [2]: 20.8% (inactive)
- nuclei count [2]: 123%
- inhibition [3]: -75.1% (inactive)
- nuclei count [3]: 109%
- fluorescence slope [4]: -0.334 (inactive)
- NADPH fluorescence slope [5]: 2.4e-05 (inactive)
- slope [6]: 0.00657 (inactive)
- inhibition [7]: 8.62% (inactive)
- inhibition [8]: -3.74% (inactive)

Compound: COc1ccc(-n2c(SCC(=O)N3CCCCC3C)nnc2-c2cccnc2)cc1 (centres undefined)
- cell count [1]: 584
- inhibition [1]: -12.2% (inactive)
- inhibition of aggregation [2]: 24.3% (inactive)
- nuclei count [2]: 93.6%
- inhibition [3]: -23.2% (inactive)
- nuclei count [3]: 103%
- fluorescence slope [4]: -0.337 (inactive)
- NADPH fluorescence slope [5]: -5.2e-05 (inactive)
- slope [6]: 0.00523 (inactive)
- inhibition [7]: 6.12% (inactive)
- inhibition [8]: 9.8% (inactive)

Compound: CCOC(=O)C(NC(=O)OC(C)C)(Nc1nccs1)C(F)(F)F (centres undefined)
- cell count [1]: 636
- inhibition [1]: 10.6% (inactive)
- inhibition of aggregation [2]: -13.3% (inactive)
- nuclei count [2]: 98.7%
- inhibition [3]: 22.7% (inactive)
- nuclei count [3]: 108%
- fluorescence slope [4]: -0.608 (inactive)
- NADPH fluorescence slope [5]: -5.2e-07 (inactive)
- slope [6]: 0.00583 (inactive)
- inhibition [7]: 8.51% (inactive)
- inhibition [8]: 27.8% (inactive)

Compound: CCOC(=O)CSc1nc2cccnc2n1-c1ccc(F)cc1
- cell count [1]: 328
- inhibition [1]: -0.2% (inactive)
- inhibition of aggregation [2]: -28% (inactive)
- nuclei count [2]: 110%
- inhibition [3]: -26.8% (inactive)
- nuclei count [3]: 111%
- fluorescence slope [4]: -0.444 (inactive)
- NADPH fluorescence slope [5]: -1.6e-05 (inactive)
- slope [6]: 0.0064 (inactive)
- inhibition [7]: -4.88% (inactive)
- inhibition [8]: 2.83% (inactive)

Compound: CCCC(=O)Nc1cc(C)c2c(=O)oc3ccccc3c2n1
- cell count [1]: 627
- inhibition [1]: -24.4% (inactive)
- inhibition of aggregation [2]: -6.5% (inactive)
- nuclei count [2]: 97.4%
- inhibition [3]: -37.2% (inactive)
- nuclei count [3]: 121%
- fluorescence slope [4]: -0.447 (inactive)
- NADPH fluorescence slope [5]: -7.8e-05 (inactive)
- slope [6]: 0.0057 (inactive)
- inhibition [7]: -9.8% (inactive)
- inhibition [8]: -24.7% (inactive)

Compound: CCNc1nc(N2CCOCC2)nc(N(c2ccccc2)c2ccccc2)n1
- cell count [1]: 324
- inhibition [1]: 8.2% (inactive)
- inhibition of aggregation [2]: -29.1% (inactive)
- nuclei count [2]: 93.3%
- inhibition [3]: -3.9% (inactive)
- nuclei count [3]: 101%
- fluorescence slope [4]: -0.388 (inactive)
- NADPH fluorescence slope [5]: -5.9e-05 (inactive)
- slope [6]: 0.00355 (inactive)
- inhibition [7]: 9.87% (inactive)
- inhibition [8]: 28.5% (inactive)
